From PubChem BioAssay
Shown are actives, neighbours in structure and some others; about 22% of the full set was active somewhere.
CHX counter = counter-screen hit for Shiga toxin inhibitors, cycloheximide | cell reporter, cycloheximide protein synthesis inhibition counterscreen | max response, % | 12% of 300,000 active | AID 2314; in the data active means max response mostly above about 13%, no sharp cut-off; inactive means mostly below about 14%; further: read at 38.3 µM for the half of the compounds with a filed dose; 0% is about no effect
Pf growth 96h = P. falciparum growth inhibition at 96 hour, primary screen for plastid delayed-death inhibitors. AID 504834. P. falciparum luciferase reporter growth, 96 h. 6.9% of 320,000 active. Potency, µM (doses to about 28.7 µM), without a hit: top-dose activity change, negative = inhibition, most hits filed as inhibitors; further: potency means the concentration at half of the fitted maximal effect; on the % scale 0 is the no-effect control and ±100 the full control effect
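Parasite growth measured via integrated firefly luciferase reporter in P. falciparum. Infected erythrocytes at 2% hematocrit, 0.05% parasitemia final were treated 96 hours at 37 C under 5% CO2, and luminescence was read.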
Pf growth 48h = inhibits P. falciparum growth in the first generation, 48 h; P. falciparum luciferase growth in erythrocytes, 48 h; 5.9% of 310,000 active; AID 504832; Potency, µM (titrated, usually from 28.7 µM), inactives show at the top dose activity change, negative = inhibition, hits mostly inhibitors; further: potency means the concentration at half of the fitted maximal effect; on the % scale 0 is the no-effect control and ±100 the full control effect
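Compounds are pin-transferred into medium, infected erythrocytes (2% hematocrit, 0.1% parasitemia final) are added, and plates sit one parasite generation at 37 C in 5% CO2. Detection reagent is then added and luminescence measured.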
Shiga toxin inh = Shiga toxin inhibition; inhibition, % at 38.7 µM; Vero cells, Shiga toxin protein synthesis inhibition reporter; AID 2315; 9.2% of 290,000 active; in the data active means inhibition mostly above about 28%, no sharp cut-off; inactive means mostly below about 43%; further: 0% is about no effect
LmPK inh = inhibitors of Leishmania mexicana pyruvate kinase. Q27686. purified LmPK, Kinase-Glo ATP luminescence, 1 h. 0.37% of 290,000 active. Potency, µM (doses to about 57.5 µM), inactives show at the highest dose activity change, negative = inhibition, usual class: inhibitors. AID 1721; further: potency means the concentration at half of the fitted maximal effect; on the % scale 0 is the no-effect control and ±100 the full control effect
Target sequence (Q27686 whole entry, looked up): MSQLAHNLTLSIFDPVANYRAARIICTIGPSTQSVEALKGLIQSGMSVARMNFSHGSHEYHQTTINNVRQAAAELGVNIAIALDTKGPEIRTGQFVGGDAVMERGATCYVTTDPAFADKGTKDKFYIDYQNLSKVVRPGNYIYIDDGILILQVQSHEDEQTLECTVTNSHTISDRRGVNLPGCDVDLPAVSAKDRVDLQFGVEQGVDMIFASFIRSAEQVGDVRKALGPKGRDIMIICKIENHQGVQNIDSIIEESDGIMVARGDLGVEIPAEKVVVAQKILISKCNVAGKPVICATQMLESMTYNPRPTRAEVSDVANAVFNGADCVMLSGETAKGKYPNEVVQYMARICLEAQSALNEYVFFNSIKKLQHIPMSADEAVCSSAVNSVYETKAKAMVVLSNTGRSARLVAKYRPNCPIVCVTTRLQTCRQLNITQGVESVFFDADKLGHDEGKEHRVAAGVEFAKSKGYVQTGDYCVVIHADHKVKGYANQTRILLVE
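qHTS format; LmPK 0.1 nM; substrates PEP 0.5 mM and ADP 0.1 mM. One-hour room-temperature incubation, then coupled luciferase luminescence; 0.5 nM enzyme wells mark activation.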
An asterisk follows results filed as active; u = inconclusive; x = no result given; + = active, no number; [ ] = dose if it differs, or a comment. Unless noted, the call rests on the fitted dose curve; in most records, active means well fitted inhibition curve with a large enough effect; inconclusive means small, poorly fitted or top-dose-only effect, or another doubt; inactive means no such curve, though single readings can be large or run the other way.

SMILES	CHX counter	Pf growth 96h	Pf growth 48h	Shiga toxin inh	LmPK inh
Cc1ccc2c(c1)c1c(n2CC(O)CNC(CO)(CO)CO)CCCC1 (stereo not given)	-5	19%	x	-13	3%
COc1cc2ccccc2cc1C(=O)NC(=S)Nc1ccc(C(=O)O)cc1	0	9%	-4%	30	1%
O=C(NCCCN1CCCC1)c1cc2c(Cl)nc3ccccc3c2s1	-5	5.9µM*	u	10	-6%
CC(C)c1ccc(C(O)Cc2nc3ccccc3n2C)cc1 (stereo not given)	60*	u	u	127*	1%
CCOc1c2ccc(C(=O)NC3CCCc4ccccc43)cc2nn1C (stereo not given)	13	0%	25%	-13	-1%
Cc1cc(Br)c2c(c1)=C(c1sc(N3CCCCCC3)nc1O)C(=O)N=2	17*	23%	u	63*	-3%
COCC(=O)N1CCc2nc(-c3ccc(OC)cc3C)c3c(c2C1)CO[C@@H](c1ccccc1)C3	x	x	x	x	-3%[11.5 µM]
CCC(=O)Nc1ccc(NC(=O)c2cc3ccccc3o2)c(OC)c1	27*	12%	79%	34*	1%
CCOCc1cn(CC(=O)c2ccc(Cl)cc2)c(C)nc1=N	-4	x	4.1µM*	-17	0%
CCOc1ccc(Nc2nc3cc(S(=O)(=O)CC)ccc3o2)cc1	10	13µM*	-31%	22	2%
COC(=O)c1nc2ccc(C)cn2c1F	19*	-15%	x	36	5%
CCN(CC)CCOc1ccc2c(c1)C(=NO)c1cc(OCCN(CC)CC)ccc1-2	-1	1.9µM*	6.6µM*	-20	-3%
CCOc1ccc(CCNC(=O)COC(=O)c2cc(OC)c(OC)c(OC)c2)cc1OCC	-3	-27%	u	-10	-1%
CCOc1ccc(Cc2nc(N)nc(N)n2)cc1	-1	u	u	20	-5%
COc1ccc(N(C)S(=O)(=O)c2cccc(C(=O)NCC(c3ccco3)N3CCCC3)c2)cc1 (stereo not given)	x	u	9.3µM*	x	x
COc1ccccc1C(=O)NCC(=O)OCC(=O)N(CC(C)C)c1c(N)n(Cc2ccccc2)c(=O)[nH]c1=O	x	43%	-5%	x	x
CCOc1ccccc1-n1nnnc1SCc1nc2ccccc2s1	48*	7%	62%	168*	2%
COc1ccccc1/C=N/Nc1nncc2ccccc12	46*	167%	256%	+	-6%
Cc1ccc(C(=O)Nc2ccccc2N2CCN(C(=O)C(C)C)CC2)cc1	1	x	9.3µM*	-20	4%
Cn1cnc(S(=O)(=O)Nc2ccccc2C(=O)NCC2CC2)c1	-1	39%	4.7µM*	-6	4%
O=C(Nc1ccc2c(c1)OCCO2)c1cccc(Cl)c1	44*	u	30%	x	1%
COc1ccc(CN2CCN(c3ncnc4scc(-c5ccc(F)cc5)c34)CC2)cc1	-4	9.3µM*	u	-3	-1%
CC(=O)NC(CC(=O)NNC(=O)c1cc2ccccc2cc1O)c1ccccc1 (stereo not given)	-3	-52%	-2%	-24	-5%
CCO[C@H]1OC(C(=O)N2CCOCC2)=C[C@@H](C2CC2)[C@@H]1CCCO	-3	47%	10%	-18	2%
COC(=O)/C(=C\c1c(OC)cc(OC)cc1OC)C(=O)c1ccc2c(c1)OCO2	-5	x	x	-1	x
SMILES	CHX counter	Pf growth 96h	Pf growth 48h	Shiga toxin inh	LmPK inh
Nc1c(C(=O)NCc2ccccc2)nnn1Cc1ccccc1	-5	-30%	x	-18	7%
CCN(Cc1nc2cc(Cl)ccc2c(=O)[nH]1)C(=O)CN1C(=O)NC2(CCCCC2C)C1=O (stereo not given)	x	-7%	u	x	x
COc1ccc(N2CCN(C(=O)CSc3nnc4c(C)cc5cc(C)ccc5n34)CC2)cc1	-4	53%	-9%	35	-5%
CCCCC(CCC(=O)O)(C(=O)OCC)c1csc(Nc2ccc(OCC)cc2)n1 (stereo not given)	1	u	-27%	19	1%
Cc1cccc(N2CCN(C(=O)CCCn3c(=O)c4cccn4c4cccnc43)CC2)c1C	11	12µM*	u	17	-3%
O=C(Nc1ccccc1C(=O)N1CCN(c2ccccc2)CC1)c1ccco1	1	x	-15%	-18	-11%
Cc1cc(C)n(C(=O)Cn2nc(C)c(Cl)c2C)n1	-1	u	-17%	3	1%
CC1CCCCN1S(=O)(=O)c1ccc(C(=O)Nc2ccccc2-c2nc3ccccc3s2)cc1 (stereo not given)	5	-2%	30%	3	0%
CN1CCc2c(sc3c2c(=O)n(-c2ccc(Cl)cc2)c2nncn32)C1	-3	x	-9%	-7	1%
Nc1ccc(C(=O)N/N=C/c2cccc(Oc3ccccc3)c2)cc1	30*	u	9%	33	0%
COCc1cc(C)nc(SCC(=O)Nc2ccc3c(c2)OCCO3)c1C#N	11*	11%	49%	19	-9%
Cc1ccc([N+](=O)[O-])c2cccnc12	-2	38%	14%	-13	-3%
CN(C)CCNC(=O)c1cc2c(s1)-c1ccc(Cl)cc1SC2	-8	52%	2.6µM*	-20	-2%
O=C(Cc1ccc(Br)cc1)N1CCc2ccccc2C1	39*	-5%	51%	x	2%
C=C(C)CN(CC)C(=O)CSc1ccc(S(=O)(=O)N2CCN(Cc3ccccc3)CC2)cn1	x	8.3µM*	u	x	x
Cc1sc2nc(CN3CCCC3)nc(N3CCN(C(=O)c4ccco4)CC3)c2c1C	-3	3.7µM*	u	27	8%
CCOc1ccc2nc(C)cc(Nc3cccc([N+](=O)[O-])c3)c2c1	-11	1µM*	1.7µM*	-26	4%
Cc1[nH]ccc2c1[nH]c1cc(=O)ccc12	-7	10µM*	13µM*	-16	-4%
COc1ccc(-c2nc(CC(=O)O)cs2)cc1	-1	42%	x	-5	-6%
Cc1c(C)c2cc3c(C)coc3cc2oc1=O	-2	5.2µM*	34%	-3	4%
COC(=O)C1=C(C(=O)OC)[C@@H]2N(C)c3ccc(OC)cc3[C@@]23C[C@@H](C(=O)OC)N(S(=O)(=O)c2c(C)noc2C)C3=N1	x	x	x	x	-5%[11.5 µM]
Cc1cc(C(=O)N/N=C/c2ccc([N+](=O)[O-])cc2)c2ccccc2n1	-1	-16%	8%	15	8%
CCCCN(CCCC)CCCNC(=O)Cn1cc2c(n1)-c1c(oc(C(=O)N3CCCC3)c1C)CC2	-1	u	12µM*	-9	-1%
CCCCc1ccc(/C=C2\C(=O)c3ccccc3C(O)=C2C(=O)OCC)cc1	16*	u	u	30*	-19%
OC[C@H]1OC(O)[C@H](O)[C@@H]1O (stereo not given in full)	x	13%	u	x	x
COc1ccc(NC(=O)Nc2nnc(-c3cccs3)s2)cc1	25*	55%	-8%	61*	-11%
CCN(CC(=O)Nc1c(F)cccc1F)C(=O)c1cc2ccccc2oc1=O	x	31%	45%	x	x
CCOC(=O)c1cccc(NC(=S)NCc2ccc(C)cc2)c1	-1	-16%	51%	-2	-1%
COc1ccc(-c2nc3n(c2C)CCC3)cc1	27*	128%	60%	71*	-13%
